Here are results for 39 compounds from PubChem BioAssay (NCATS).

Inconclusive results are not listed. Where a call stands in place of a potency, no number is given. Unmarked numbers belong to inactive results. The source made the active and inactive calls. Calls come from the whole dose curve; as a rule, active = well fitted cell-killing curve with a large enough effect; inconclusive = small, poorly fitted or top-dose-only effect, or effect the other way; inactive = flat fitted curve, though single readings scatter. Where a SMILES comes first, the peptide text is derived from it. The star is where a group is joined. βNA = c1ccc2cc(N*)ccc2c1; Cbz = O=C(OCc1ccccc1)*

The subject of the first assay is CAOV3. The assay can be described thus: Primary qHTS to identify gynecologic anti-cancer compounds using libraries of approved drugs and bioactive compounds (AID 1345084). Note: nearly all actives have a fitted effect of over 55% in size. The following applies: Gynecologic cancer cell panel viability, ATPlite luminescence, 48 h; series mostly up to 57.5 µM. Summed up:
(§1)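 Cytotoxicity screen measuring ATP content by luciferase luminescence. Each compound is applied at five concentrations for 48 h at 37 C with 5% CO2.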
`COC(=O)c1c(CC=C(C)C)c(OC2OC(CO)C(O)C(O)C2O)c2ccccc2c1OC1OC(CO)C(O)C(O)C1O` (centres undefined): the Potency entry is “inactive”.

With `C[C@]1(O)CC[C@@H]2C(C(=O)O)=CO[C@@H](O[C@@H]3O[C@H](COC(=O)/C=C/c4ccc(O)c(O)c4)[C@@H](O)[C@H](O)[C@H]3O)[C@@H]21`, the Potency entry is “inactive”.

Regarding `CC(C)(O)C1CC=C(C(=O)OC[C@H]2O[C@@H](Oc3cc(C(=O)O)cc(O)c3O)[C@H](O)[C@@H](O)[C@@H]2O)CC1` (some centres undefined), the Potency result is “inactive”.

On to `COc1cc2c(cc1O)CC(O)(CO)C(CO)C2c1ccc(OC2OC(CO)C(O)C(O)C2O)c(OC)c1` (centres undefined), for which the Potency entry was “inactive”.

For the compound `O=C(O)CC/C=C\C[C@H]1CO[C@@H](c2ccccc2Cl)O[C@H]1c1ccccc1O`, the Potency result is “inactive”.

The next assay relates to CASKI. The description is as above. Conditions: Gynecologic cancer cell panel viability, ATPlite luminescence, 48 h; series mostly up to 57.5 µM. Summed up: as §1
A general note: ATP-based viability assays read luminescence as a measure of living cells.
Consider `C/C(=C\CCC1(C)C2CC3C(C2)C31C)C(=O)O` (centres undefined), for which the compound was called inactive.

With `CCCC1=CC2=C(CO1)C(=O)C(C)(O)C(OC(=O)c1c(C)cc(OC)cc1O)C2` (centres undefined), the call was inactive.

In the case of `COc1cnc(-n2cnc(C)n2)c2[nH]cc(C(=O)C(=O)N3CCN(C(=O)c4ccccc4)CC3)c12`, the compound was classed as inactive.

Turning to `CCCC/C=C\CCCCCc1cc(=O)c2ccccc2n1C`, the compound was classed as inactive.

Take `CCN1CCN(C(=O)N[C@@H](C(=O)N[C@@H]2C(=O)N3[C@@H]2SC(C)(C)[C@@H]3C(=O)O)c2ccccc2)C(=O)C1=O`: the compound was called inactive.

For the compound `C[C@@H]1O[C@@H](O[C@@H]2[C@@H](O)[C@H](O[C@H]3[C@H](O[C@H]4CC[C@@]5(C)C(CC[C@]6(C)C5CC=C5[C@@H]7CC(C)(C)CC[C@]7(C(=O)O[C@@H]7O[C@H](CO)[C@@H](O)[C@H](O)[C@H]7O)CC[C@]56C)C4(C)C)O[C@H](C(=O)O)[C@@H](O)[C@@H]3O)OC[C@H]2O)[C@H](O)[C@H](O)[C@H]1O` (some centres undefined), the activity change, negative = cytotoxicity was -1.32% [at 11.6 µM].

`COC(=O)C1=COC(O[C@@H]2O[C@H](CO)[C@@H](O)[C@H](O)[C@H]2O)/C(=C\COC(=O)/C=C/c2ccccc2)C1CC(=O)OCCc1ccc(O)cc1` (some centres undefined): the call was inactive.

On to `C=CC(C)(O)CC/C=C(\C)C1CC=C(C)C(=O)O1` (centres undefined), for which the outcome was inactive.

Take `COc1cc(/C=C/C(=O)OC[C@H]2O[C@@H](OC3CC(C)=C(C(=O)O)C(C)(C)C3)[C@H](O)[C@@H](O)[C@@H]2O)cc(OC)c1O` (some centres undefined): the result was inactive.

With `CC1(C)C[C@H](O)C[C@@]2(C)[C@H]1[C@H](O)C=C1COC(=O)[C@@]12O`, the outcome was inactive.

For `O=C(O)Cc1cn([C@@H]2O[C@H](CO)[C@@H](O)[C@H](O)[C@H]2O[C@@H]2O[C@H](CO)[C@@H](O)[C@H](O)[C@H]2O)c2ccccc12`, the compound was classed as inactive.

In the case of `C=C1CC[C@@]2(OC1)O[C@H]1CC3[C@@H]4CC=C5C[C@@H](O)C[C@@H](O[C@@H]6OC[C@H](O)[C@H](O)[C@H]6O[C@@H]6O[C@@H](C)[C@H](O)[C@@H](O)[C@H]6O)[C@]5(C)C4CC[C@]3(C)[C@H]1[C@@H]2C` (some centres undefined), the compound was classed as inactive.

Take `CC(C)CC(NC(=O)OCc1ccccc1)C(=O)NC(CC(C)C)C(=O)NC(CCC(=O)O)C(=O)Nc1ccc2ccccc2c1` (stereo not drawn) (Cbz-Leu-Leu-Glu-βNA; configuration not given here): the result was inactive.

For the compound `OC[C@@]1(O)CO[C@H](OC[C@H]2O[C@@H](OC(CCCCc3ccc(O)cc3)CCc3ccc(O)cc3)[C@H](O)[C@@H](O)[C@@H]2O)[C@@H]1O` (some centres undefined), the result was inactive.

For `Nc1ccc(-n2nc(C(F)(F)F)cc2C(F)(F)F)cc1`, the outcome was inactive.

For the compound `C/C(=C\C(=O)C[C@@]12C(=O)O[C@]3(C)CC[C@H]1C[C@H]23)C(N)=O`, the compound was classed as inactive.

Regarding `Nc1ncnc2c1C(=O)N(c1ccc(C3CCC(CC(=O)O)CC3)cc1)CCO2` (centres undefined), the compound was called inactive.

Regarding `COC1OC(=O)C2=C1C1(C)CCCC(C)(C)C1CC2O` (centres undefined), the result was inactive.

As for `C=C(CC/C=C(\C)C(=O)O)C1(O)CC=C(C)CC1` (centres undefined), the result was inactive.

Turning to `CC(C)Oc1ccc(-c2nc(-c3cccc4c3CCC4NCCC(=O)O)no2)cc1C#N` (centres undefined), the call was inactive.

`C=C1CC[C@@]2(OC1)O[C@H]1CC3[C@@H]4CC=C5C[C@H](O[C@H]6OC[C@@H](O)C(O)[C@@H]6O[C@@H]6O[C@@H](C)[C@H](O)[C@@H](O[C@@H]7O[C@H](CO)[C@@H](O)[C@H](O)[C@H]7O)[C@H]6O)C[C@@H](O)[C@]5(C)C4CC[C@]3(C)[C@H]1[C@@H]2C` (some centres undefined): the activity change, negative = cytotoxicity is -7.31% [at 11.6 µM].

Turning to `CC(C)c1cc2c(c(O)c1O)[C@@]13CCCC(C)(C)C1[C@@H](O)[C@@H]2OC3=O` (some centres undefined), the outcome was inactive.

Regarding `COc1cccc(C)c1C(=O)O[C@@H]1C[C@H](O[C@H]2[C@H](O)C[C@H](O[C@@H]3CCC[C@H]4[C@H]3C=C[C@@H]3CCCC/C=C/[C@H]5C=C(C(=O)O)[C@@H](C)C[C@@]56OC(=O)C(=C6O)OC(=O)[C@@]34C)O[C@@H]2C)O[C@H](C)[C@H]1O`, the activity change, negative = cytotoxicity is 10.4% [at 11.6 µM].

Regarding `CC(=O)OC1C(CO)OC(O[C@H]2[C@H](OC(=O)[C@]34CCC(C)(C)C[C@H]3C3=CCC5[C@@]6(C)CC[C@H](O[C@@H]7O[C@H](C(=O)O)[C@@H](O)[C@H](O[C@@H]8OC[C@@H](O)[C@H](O)[C@H]8O)[C@H]7O[C@@H]7O[C@H](CO)[C@H](O)[C@H](O)[C@H]7O)[C@@](C)(C=O)C6CC[C@@]5(C)[C@]3(C)C[C@H]4O)O[C@H](C)[C@H](OC3OC(C)C(OC4OCC(O)C(O)C4O)C(O)C3O)[C@@H]2O)C(O)C1O` (some centres undefined), the activity change, negative = cytotoxicity is 7.74% [at 6.55 µM].

As to `CC(C)=CCC/C(C)=C/CO[C@@H]1O[C@H](CO[C@@H]2O[C@@H](CO)[C@H](O)[C@H]2O)[C@@H](O)[C@H](O)[C@H]1O`, the outcome was inactive.

Consider `O=C(c1ccc(Cl)c([N+](=O)[O-])c1)N1CCN(c2ccccc2F)CC1`, for which the result was inactive.

Consider `COc1cc(O)c2c(c1Cl)CC(C)OC2=O` (centres undefined), for which the result was inactive.

`CCCCNc1nc(N)c2[nH]c(=O)n(Cc3ccc(OCCN(C)C)nc3)c2n1`: the outcome was inactive.

Turning to `CC(O)C(=O)/C=C/C=C/C(=O)OC1C=C2COC(=O)C2(O)C2(C)CCCC(C)(C)C12` (centres undefined), the outcome was inactive.

As for `CC1(C)CC[C@]2(C(=O)O)CC[C@]3(C)C(=CCC4[C@@]5(C)CC[C@H](O[C@@H]6O[C@H](C(=O)O)[C@@H](O)[C@H](O[C@@H]7O[C@H](CO)[C@H](O)[C@H](O)[C@H]7O)[C@H]6O[C@@H]6O[C@H](CO)[C@@H](O)[C@H](O)[C@H]6O)C(C)(C)C5CC[C@]43C)[C@@H]2C1` (some centres undefined), the activity change, negative = cytotoxicity was 11.8% [at 6.55 µM].

As to `CC(=O)OC(C)(C)/C=C/C(=O)[C@](C)(O)C1[C@H](O)C[C@@]2(C)[C@@H]3CC=C4[C@@H](C[C@H](O[C@@H]5O[C@H](CO)[C@@H](O)[C@H](O)[C@H]5O)C(=O)C4(C)C)[C@]3(C)C(=O)C[C@]12C` (some centres undefined), the compound was classed as inactive.

As for `CC1=CC(=O)CC(C)(C)[C@@]1(O)/C=C/C(C)O[C@@H]1O[C@H](CO)[C@@H](O)[C@H](O)[C@H]1O` (some centres undefined), the compound was called inactive.

For `CC(C)C1NC(=O)C(CC2(O)c3ccccc3N3C(=O)C(Cc4ccccc4)NC32)NC1=O` (centres undefined), the call was inactive.

For the compound `OC[C@@]1(O)CO[C@H](OC[C@H]2O[C@@H](OC(CCCCc3ccc(O)cc3)CCc3ccc(O)cc3)[C@H](O[C@H]3OC[C@](O)(CO)[C@H]3O)[C@@H](O)[C@@H]2O)[C@@H]1O` (some centres undefined), the outcome was inactive.

In the case of `COC(=O)c1c(CC=C(C)C)c(OC2OC(CO)C(O)C(O)C2O)c2ccccc2c1OC1OC(CO)C(O)C(O)C1O` (centres undefined), the compound was called inactive.

For `C[C@]1(O)CC[C@@H]2C(C(=O)O)=CO[C@@H](O[C@@H]3O[C@H](COC(=O)/C=C/c4ccc(O)c(O)c4)[C@@H](O)[C@H](O)[C@H]3O)[C@@H]21`, the outcome was inactive.

Consider `CC(C)(O)C1CC=C(C(=O)OC[C@H]2O[C@@H](Oc3cc(C(=O)O)cc(O)c3O)[C@H](O)[C@@H](O)[C@@H]2O)CC1` (some centres undefined), for which the result was inactive.

Consider `COc1cc2c(cc1O)CC(O)(CO)C(CO)C2c1ccc(OC2OC(CO)C(O)C(O)C2O)c(OC)c1` (centres undefined), for which the compound was classed as inactive.

Turning to `O=C(O)CC/C=C\C[C@H]1CO[C@@H](c2ccccc2Cl)O[C@H]1c1ccccc1O`, the result was inactive.
